Columns and labels:
[1] = target: T1, Inhibitor of nuclear factor kappa-B kinase subunit epsilon (Homo sapiens) (UniProt Q14164); conditions: at 1 µM;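 further: reported values are averaged percent inhibition figures against human IKKε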
T1 sequence (whole entry): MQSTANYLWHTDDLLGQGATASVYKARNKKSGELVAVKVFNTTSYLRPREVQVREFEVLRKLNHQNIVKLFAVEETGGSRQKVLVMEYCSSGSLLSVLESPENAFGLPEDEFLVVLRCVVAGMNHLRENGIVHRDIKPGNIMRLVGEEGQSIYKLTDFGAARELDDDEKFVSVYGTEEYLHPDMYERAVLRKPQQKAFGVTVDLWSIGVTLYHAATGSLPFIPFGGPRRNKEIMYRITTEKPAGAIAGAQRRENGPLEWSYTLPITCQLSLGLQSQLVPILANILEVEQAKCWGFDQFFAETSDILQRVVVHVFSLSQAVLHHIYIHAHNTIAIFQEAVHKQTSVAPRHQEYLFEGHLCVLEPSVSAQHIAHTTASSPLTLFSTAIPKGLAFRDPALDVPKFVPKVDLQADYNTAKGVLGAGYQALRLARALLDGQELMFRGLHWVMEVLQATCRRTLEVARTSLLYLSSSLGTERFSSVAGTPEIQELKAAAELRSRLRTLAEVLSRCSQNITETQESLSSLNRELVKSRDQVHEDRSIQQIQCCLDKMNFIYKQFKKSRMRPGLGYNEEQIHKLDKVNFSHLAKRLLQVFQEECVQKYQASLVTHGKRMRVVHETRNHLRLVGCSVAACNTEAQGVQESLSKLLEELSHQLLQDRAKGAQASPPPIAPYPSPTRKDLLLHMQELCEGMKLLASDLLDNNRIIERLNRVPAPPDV

[2] = target: T2, Serine/threonine-protein kinase Nek1 (Homo sapiens) (UniProt Q96PY6); conditions: at 0.1 µM
T2 sequence (whole entry): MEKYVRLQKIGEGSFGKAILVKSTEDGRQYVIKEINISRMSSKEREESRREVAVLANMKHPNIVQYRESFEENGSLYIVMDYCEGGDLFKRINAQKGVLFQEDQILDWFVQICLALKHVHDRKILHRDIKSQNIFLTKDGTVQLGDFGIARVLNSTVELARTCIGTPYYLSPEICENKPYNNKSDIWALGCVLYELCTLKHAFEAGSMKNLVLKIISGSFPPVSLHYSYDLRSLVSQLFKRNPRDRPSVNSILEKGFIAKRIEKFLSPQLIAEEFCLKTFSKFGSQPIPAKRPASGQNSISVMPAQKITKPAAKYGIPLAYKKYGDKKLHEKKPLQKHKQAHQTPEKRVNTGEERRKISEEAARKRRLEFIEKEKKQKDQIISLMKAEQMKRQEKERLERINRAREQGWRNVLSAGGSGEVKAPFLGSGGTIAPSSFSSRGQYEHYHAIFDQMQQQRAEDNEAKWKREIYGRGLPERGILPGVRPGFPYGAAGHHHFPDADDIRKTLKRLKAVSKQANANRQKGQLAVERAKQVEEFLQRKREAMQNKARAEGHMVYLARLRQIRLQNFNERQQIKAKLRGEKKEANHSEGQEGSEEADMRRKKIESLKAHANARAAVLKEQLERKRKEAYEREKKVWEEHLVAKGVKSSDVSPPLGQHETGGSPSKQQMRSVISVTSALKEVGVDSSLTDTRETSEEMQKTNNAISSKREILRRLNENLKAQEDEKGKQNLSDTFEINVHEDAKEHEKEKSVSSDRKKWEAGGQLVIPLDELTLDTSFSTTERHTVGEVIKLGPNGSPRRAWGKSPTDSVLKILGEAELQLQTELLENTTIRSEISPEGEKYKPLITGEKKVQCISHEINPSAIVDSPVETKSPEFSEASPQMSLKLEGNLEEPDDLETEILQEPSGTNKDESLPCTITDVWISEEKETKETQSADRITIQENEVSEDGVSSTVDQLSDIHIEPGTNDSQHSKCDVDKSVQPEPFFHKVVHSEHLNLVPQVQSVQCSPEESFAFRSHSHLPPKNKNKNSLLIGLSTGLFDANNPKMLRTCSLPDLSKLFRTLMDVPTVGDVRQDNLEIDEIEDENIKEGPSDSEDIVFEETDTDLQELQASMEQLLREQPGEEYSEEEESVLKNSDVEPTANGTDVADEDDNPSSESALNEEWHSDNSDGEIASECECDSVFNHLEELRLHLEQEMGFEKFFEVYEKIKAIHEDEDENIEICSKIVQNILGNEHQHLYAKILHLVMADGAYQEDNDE

[3] = target: T2, Serine/threonine-protein kinase Nek1 (Homo sapiens); conditions: at 1 µM
[4] = target: T3, Serine/threonine-protein kinase Nek2 (Homo sapiens) (UniProt P51955); conditions: at 0.1 µM
T3 sequence (whole entry): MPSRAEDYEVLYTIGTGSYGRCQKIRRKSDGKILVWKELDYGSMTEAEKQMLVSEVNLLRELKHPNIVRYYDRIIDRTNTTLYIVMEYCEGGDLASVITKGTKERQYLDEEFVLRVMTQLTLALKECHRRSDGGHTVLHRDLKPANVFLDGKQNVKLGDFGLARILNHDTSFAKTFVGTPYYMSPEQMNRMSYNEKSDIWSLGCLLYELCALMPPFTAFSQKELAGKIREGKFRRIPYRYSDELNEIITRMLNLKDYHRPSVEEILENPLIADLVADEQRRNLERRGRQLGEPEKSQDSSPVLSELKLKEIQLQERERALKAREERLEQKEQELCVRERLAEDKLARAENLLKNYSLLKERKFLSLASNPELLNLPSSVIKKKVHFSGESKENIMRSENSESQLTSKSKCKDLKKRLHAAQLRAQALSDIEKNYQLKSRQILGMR

[5] = target: T3, Serine/threonine-protein kinase Nek2 (Homo sapiens); conditions: at 1 µM
[6] = target: Serine/threonine-protein kinase Nek6 (Homo sapiens) (UniProt Q9HC98); conditions: at 0.1 µM
Serine/threonine-protein kinase Nek6 (Homo sapiens), sequence (Q9HC98 whole entry): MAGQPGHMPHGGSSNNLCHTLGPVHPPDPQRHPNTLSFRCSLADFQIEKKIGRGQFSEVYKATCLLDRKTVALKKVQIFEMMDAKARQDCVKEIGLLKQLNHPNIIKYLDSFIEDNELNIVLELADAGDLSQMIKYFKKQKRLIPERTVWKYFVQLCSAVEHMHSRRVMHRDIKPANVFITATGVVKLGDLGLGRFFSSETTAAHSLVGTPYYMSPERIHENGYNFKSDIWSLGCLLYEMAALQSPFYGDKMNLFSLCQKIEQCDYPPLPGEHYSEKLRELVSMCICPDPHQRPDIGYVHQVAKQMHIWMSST

[7] = target: Serine/threonine-protein kinase Nek6 (Homo sapiens) (UniProt Q9HC98); conditions: at 1 µM
[8] = target: Serine/threonine-protein kinase Nek7 (Homo sapiens) (UniProt Q8TDX7); conditions: at 0.1 µM
Serine/threonine-protein kinase Nek7 (Homo sapiens), sequence (Q8TDX7 whole entry, looked up): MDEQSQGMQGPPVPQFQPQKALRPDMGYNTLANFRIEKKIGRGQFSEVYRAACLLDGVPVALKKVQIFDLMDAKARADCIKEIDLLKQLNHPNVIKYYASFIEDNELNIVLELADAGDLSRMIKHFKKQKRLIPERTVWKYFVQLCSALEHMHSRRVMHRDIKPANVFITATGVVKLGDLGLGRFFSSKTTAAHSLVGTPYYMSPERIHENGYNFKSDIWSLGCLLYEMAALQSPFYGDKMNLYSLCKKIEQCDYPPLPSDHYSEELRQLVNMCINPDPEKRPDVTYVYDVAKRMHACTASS

[9] = target: Serine/threonine-protein kinase Nek7 (Homo sapiens) (UniProt Q8TDX7); conditions: at 1 µM
[10] = target: T4, Serine/threonine-protein kinase Nek9 (Homo sapiens) (UniProt Q8TD19); conditions: at 0.1 µM
T4 sequence (whole entry): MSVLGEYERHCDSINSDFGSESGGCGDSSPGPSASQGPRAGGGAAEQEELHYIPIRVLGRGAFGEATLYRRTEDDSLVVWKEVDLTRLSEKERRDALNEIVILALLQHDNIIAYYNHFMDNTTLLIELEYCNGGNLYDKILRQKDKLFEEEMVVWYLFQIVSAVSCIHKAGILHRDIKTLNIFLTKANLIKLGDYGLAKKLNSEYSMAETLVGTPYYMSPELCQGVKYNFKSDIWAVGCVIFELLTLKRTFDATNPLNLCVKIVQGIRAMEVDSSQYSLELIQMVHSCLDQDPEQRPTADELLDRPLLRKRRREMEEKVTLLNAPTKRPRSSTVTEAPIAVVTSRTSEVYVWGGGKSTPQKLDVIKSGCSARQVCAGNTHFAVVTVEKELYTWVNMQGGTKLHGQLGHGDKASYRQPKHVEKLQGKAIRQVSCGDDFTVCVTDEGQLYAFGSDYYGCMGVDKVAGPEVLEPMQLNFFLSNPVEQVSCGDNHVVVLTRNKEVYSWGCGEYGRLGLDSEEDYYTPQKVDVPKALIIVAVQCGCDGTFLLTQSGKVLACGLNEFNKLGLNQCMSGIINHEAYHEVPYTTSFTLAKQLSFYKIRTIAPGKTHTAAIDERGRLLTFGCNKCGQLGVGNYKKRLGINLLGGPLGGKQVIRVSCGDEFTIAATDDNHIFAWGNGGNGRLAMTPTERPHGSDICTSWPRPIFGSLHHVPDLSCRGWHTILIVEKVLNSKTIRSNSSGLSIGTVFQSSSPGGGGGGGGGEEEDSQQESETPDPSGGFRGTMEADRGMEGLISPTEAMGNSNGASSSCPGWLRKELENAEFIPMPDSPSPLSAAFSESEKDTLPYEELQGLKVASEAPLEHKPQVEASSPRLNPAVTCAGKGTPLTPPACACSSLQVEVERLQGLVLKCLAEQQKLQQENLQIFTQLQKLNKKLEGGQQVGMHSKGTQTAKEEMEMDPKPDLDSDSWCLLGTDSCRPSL

[11] = target: T4, Serine/threonine-protein kinase Nek9 (Homo sapiens); conditions: at 1 µM
[12] = target: T5, Dual specificity protein kinase TTK (Homo sapiens) (UniProt P33981); conditions: at 0.1 µM
T5 sequence (whole entry): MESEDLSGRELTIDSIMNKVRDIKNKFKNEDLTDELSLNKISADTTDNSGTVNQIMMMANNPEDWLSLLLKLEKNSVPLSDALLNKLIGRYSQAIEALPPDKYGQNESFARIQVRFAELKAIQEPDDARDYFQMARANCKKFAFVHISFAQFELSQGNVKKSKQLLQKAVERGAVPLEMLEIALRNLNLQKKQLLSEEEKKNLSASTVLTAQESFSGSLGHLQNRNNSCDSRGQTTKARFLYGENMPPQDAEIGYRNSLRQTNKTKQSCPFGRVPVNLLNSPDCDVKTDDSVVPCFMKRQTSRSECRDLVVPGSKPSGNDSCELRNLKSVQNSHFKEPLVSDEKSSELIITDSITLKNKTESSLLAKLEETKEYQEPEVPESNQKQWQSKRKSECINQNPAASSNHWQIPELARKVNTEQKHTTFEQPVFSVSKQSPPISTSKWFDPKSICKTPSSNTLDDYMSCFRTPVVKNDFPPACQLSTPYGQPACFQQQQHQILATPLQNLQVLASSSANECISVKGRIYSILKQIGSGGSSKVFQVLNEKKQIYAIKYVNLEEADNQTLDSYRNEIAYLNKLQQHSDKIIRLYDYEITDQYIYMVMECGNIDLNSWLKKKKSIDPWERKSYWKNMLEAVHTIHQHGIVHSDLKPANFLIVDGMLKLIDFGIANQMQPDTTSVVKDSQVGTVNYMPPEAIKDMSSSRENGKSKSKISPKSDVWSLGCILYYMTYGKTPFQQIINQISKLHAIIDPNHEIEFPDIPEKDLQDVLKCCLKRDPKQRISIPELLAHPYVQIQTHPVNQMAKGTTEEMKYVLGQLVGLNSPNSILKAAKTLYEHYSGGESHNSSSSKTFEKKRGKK

[13] = system: T6, Receptor-type tyrosine-protein kinase FLT3 (Homo sapiens), P36888 [D835Y]; conditions: at 1 µM
T6 sequence (whole entry): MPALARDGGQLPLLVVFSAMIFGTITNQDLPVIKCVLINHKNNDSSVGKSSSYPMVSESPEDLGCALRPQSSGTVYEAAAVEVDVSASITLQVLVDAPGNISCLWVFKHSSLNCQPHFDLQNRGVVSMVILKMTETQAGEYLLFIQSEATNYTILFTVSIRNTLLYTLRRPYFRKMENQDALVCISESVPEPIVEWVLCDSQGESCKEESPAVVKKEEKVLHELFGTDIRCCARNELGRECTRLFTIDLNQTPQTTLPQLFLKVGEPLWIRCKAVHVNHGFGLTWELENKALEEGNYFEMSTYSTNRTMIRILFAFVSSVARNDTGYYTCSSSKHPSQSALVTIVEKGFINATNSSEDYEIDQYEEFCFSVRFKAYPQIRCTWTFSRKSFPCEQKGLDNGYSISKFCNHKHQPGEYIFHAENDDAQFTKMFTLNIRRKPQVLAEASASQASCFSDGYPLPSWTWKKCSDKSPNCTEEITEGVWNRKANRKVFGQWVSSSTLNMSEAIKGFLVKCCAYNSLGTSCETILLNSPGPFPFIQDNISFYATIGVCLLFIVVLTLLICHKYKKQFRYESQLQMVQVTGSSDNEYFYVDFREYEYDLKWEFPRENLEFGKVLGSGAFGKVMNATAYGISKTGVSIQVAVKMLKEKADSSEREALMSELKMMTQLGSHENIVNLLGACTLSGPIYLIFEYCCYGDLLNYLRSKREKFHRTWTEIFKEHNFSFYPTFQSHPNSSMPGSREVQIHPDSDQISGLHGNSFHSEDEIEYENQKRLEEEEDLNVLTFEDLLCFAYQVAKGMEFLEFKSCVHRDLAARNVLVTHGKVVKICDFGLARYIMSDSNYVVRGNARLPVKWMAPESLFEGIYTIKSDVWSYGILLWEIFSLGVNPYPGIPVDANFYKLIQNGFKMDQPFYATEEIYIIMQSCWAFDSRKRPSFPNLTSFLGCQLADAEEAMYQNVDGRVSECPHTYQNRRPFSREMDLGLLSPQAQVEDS

[14] = target: Vascular endothelial growth factor receptor 3 (Homo sapiens) (UniProt P35916); conditions: at 0.1 µM
Vascular endothelial growth factor receptor 3 (Homo sapiens), sequence (P35916 whole entry): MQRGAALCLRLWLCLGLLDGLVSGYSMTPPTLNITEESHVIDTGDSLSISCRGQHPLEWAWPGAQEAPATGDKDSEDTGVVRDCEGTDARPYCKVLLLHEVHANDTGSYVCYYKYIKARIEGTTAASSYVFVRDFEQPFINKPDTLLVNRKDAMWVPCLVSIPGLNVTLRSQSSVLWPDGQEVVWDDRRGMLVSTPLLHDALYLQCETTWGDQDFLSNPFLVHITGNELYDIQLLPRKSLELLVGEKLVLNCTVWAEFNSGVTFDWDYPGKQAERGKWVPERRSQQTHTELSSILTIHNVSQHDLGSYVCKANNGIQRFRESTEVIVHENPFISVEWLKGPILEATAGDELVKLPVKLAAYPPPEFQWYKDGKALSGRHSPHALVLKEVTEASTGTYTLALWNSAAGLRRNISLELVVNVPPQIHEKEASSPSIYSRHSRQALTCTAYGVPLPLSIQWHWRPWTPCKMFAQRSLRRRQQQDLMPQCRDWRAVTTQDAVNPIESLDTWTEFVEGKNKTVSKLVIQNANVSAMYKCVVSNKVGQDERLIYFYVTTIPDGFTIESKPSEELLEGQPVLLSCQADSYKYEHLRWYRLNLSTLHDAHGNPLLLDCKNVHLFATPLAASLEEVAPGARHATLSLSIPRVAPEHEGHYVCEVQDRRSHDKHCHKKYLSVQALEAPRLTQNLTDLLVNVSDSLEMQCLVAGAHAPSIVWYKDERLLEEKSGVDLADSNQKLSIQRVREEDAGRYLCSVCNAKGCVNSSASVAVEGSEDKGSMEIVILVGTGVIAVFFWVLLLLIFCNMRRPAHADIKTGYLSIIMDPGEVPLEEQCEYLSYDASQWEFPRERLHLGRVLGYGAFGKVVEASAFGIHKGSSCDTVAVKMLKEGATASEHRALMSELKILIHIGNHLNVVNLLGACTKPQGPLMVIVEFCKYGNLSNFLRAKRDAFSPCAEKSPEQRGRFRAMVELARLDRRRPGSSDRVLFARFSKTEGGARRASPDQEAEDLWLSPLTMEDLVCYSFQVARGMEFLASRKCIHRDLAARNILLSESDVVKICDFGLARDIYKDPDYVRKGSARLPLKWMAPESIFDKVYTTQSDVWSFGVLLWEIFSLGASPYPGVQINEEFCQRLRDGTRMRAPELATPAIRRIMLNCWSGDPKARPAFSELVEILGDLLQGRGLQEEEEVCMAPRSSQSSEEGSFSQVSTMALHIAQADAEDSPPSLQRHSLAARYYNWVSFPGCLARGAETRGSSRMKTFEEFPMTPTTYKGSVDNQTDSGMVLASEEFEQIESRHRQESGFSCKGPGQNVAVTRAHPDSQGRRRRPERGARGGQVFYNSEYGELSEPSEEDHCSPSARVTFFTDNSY

[15] = target: Vascular endothelial growth factor receptor 3 (Homo sapiens) (UniProt P35916); conditions: at 1 µM
[16] = target: Macrophage colony-stimulating factor 1 receptor (Homo sapiens) (UniProt P07333); conditions: at 0.1 µM
Macrophage colony-stimulating factor 1 receptor (Homo sapiens), sequence (P07333 whole entry): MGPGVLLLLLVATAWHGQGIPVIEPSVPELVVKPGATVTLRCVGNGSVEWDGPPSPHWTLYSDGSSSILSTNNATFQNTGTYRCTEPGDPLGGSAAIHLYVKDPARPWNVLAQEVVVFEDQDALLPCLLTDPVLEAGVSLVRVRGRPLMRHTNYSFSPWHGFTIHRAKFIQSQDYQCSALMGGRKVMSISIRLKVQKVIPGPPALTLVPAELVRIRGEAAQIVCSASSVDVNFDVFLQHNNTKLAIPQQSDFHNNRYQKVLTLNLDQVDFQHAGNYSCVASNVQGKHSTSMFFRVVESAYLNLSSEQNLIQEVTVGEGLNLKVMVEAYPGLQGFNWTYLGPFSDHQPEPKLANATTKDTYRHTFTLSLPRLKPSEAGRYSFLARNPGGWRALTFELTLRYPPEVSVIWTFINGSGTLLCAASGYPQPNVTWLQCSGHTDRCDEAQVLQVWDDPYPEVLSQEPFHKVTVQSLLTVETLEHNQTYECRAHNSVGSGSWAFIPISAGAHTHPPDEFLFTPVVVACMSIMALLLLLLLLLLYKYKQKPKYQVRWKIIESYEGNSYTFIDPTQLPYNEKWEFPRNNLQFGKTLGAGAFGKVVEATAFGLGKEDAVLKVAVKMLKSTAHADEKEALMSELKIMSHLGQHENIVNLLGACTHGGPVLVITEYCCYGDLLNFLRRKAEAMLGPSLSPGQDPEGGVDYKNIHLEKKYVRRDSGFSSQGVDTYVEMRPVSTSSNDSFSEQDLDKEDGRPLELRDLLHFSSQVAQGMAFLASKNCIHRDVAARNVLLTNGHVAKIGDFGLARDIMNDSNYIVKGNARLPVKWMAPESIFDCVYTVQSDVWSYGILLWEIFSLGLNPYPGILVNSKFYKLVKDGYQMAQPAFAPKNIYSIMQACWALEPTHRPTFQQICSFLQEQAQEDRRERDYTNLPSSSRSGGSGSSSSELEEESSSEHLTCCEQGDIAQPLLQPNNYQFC

[17] = target: Macrophage colony-stimulating factor 1 receptor (Homo sapiens) (UniProt P07333); conditions: at 1 µM
[18] = target: Tyrosine-protein kinase Fyn (Homo sapiens) (UniProt P06241); conditions: at 0.1 µM
Tyrosine-protein kinase Fyn (Homo sapiens), sequence (P06241 2-537 limits assumed): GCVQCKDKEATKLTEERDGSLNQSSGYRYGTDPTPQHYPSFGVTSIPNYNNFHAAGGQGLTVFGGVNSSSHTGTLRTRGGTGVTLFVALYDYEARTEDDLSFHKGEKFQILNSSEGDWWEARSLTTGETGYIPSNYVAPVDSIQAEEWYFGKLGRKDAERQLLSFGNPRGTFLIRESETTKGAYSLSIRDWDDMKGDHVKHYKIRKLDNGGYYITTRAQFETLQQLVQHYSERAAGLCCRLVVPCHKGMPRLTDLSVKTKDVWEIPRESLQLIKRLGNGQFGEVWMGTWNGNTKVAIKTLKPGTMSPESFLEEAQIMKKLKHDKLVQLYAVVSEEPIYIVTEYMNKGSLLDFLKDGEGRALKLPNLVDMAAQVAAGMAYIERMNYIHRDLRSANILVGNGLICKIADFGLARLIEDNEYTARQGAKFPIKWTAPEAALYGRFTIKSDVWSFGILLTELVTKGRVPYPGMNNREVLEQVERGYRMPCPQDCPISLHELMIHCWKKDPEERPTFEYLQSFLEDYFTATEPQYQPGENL

[19] = target: Serine/threonine-protein kinase PLK1 (Homo sapiens) (UniProt P53350); conditions: at 0.1 µM
Serine/threonine-protein kinase PLK1 (Homo sapiens), sequence (P53350 whole entry): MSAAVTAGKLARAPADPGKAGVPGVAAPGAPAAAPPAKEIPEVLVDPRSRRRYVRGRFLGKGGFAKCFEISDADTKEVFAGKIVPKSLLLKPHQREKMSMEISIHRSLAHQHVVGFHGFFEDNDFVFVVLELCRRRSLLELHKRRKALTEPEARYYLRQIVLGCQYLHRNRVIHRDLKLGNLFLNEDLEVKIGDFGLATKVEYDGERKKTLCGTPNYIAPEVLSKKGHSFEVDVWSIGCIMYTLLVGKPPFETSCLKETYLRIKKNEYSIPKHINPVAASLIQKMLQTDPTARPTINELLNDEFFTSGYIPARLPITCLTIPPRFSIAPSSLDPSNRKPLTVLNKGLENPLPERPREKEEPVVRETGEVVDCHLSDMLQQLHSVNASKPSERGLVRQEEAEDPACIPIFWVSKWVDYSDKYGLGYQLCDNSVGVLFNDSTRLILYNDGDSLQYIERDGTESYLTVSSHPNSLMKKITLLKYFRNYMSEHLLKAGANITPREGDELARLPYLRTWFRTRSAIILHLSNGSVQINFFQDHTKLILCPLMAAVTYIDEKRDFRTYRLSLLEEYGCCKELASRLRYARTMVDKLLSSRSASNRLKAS

[20] = target: Serine/threonine-protein kinase PLK1 (Homo sapiens) (UniProt P53350); conditions: at 1 µM

| Structure (SMILES) | inhibition [1] [%] | inhibition [2] [%] | inhibition [3] [%] | inhibition [4] [%] | inhibition [5] [%] | inhibition [6] [%] | inhibition [7] [%] | inhibition [8] [%] | inhibition [9] [%] | inhibition [10] [%] | inhibition [11] [%] | inhibition [12] [%] | inhibition [13] [%] | inhibition [14] [%] | inhibition [15] [%] | inhibition [16] [%] | inhibition [17] [%] | inhibition [18] [%] | inhibition [19] [%] | inhibition [20] [%] |
| --- | --- | --- | --- | --- | --- | --- | --- | --- | --- | --- | --- | --- | --- | --- | --- | --- | --- | --- | --- | --- |
| C[C@@H](Oc1cc(-n2cnc3ccc(OC4CCN(C)CC4)cc32)sc1C(N)=O)c1ccccc1Cl | 6.16 | 9.13 | 38.1 | 10.1 | 39.5 | -0.34 | 2.21 | 3.24 | 8.62 | 62 | 97.2 | 6.06 | 12.2 | -3.01 | 13.8 | 3.34 | 16.3 | -3.18 | – | – |
| CCc1cccc(CC)c1/C=C/c1cncc(C(=O)NC)c1 | 3.78 | 1.27 | 1.92 | 3.4 | 3.05 | 0.31 | 0.68 | 2.82 | 2.39 | 8.92 | -1.94 | 3.43 | 4.06 | 1.11 | 2.42 | -1.63 | 6.91 | 3.51 | 1.32 | 1.99 |
| C#Cc1cccc(Nc2ncnc3ccc(OCCCCNCCS(C)(=O)=O)cc23)c1 | 9.33 | 3.06 | 8.52 | 5.28 | 6.09 | 3.67 | 3.84 | 4.76 | 3.44 | 8.12 | 10.2 | 9.49 | 1.41 | -5.89 | – | 4.11 | 2.93 | -1.92 | 2.94 | 2.68 |

From ChEMBL document CHEMBL1961873, “Compounds: GSK PKIS; Assays: Nanosyn kinase panel” (2012)
